KAT2A inh: qHTS Assay for Inhibitors of GCN5L2 | Histone acetyltransferase KAT2A (Homo sapiens), Q92830 | GCN5L2 HAT assay, ThioGlo1 CoA-SH fluorescence | Potency, µM (highest dose often 58.9 µM), hits mostly inhibitors | 390,000 compounds, 0.21% hits | AID 504327, 2011
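Titration-based screen in which CoA formation is detected via maleimide probe ThioGlo1 (50uM) turning fluorescent on thiol reaction; substrates H3(1-25) 75uM and acetyl-CoA 70uM, GCN5L2 20nM, 20 min incubation at room temperature.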
TDP1 inh: qHTS Assay for Inhibitors of Tyrosyl-DNA Phosphodiesterase (TDP1). Tyrosyl-DNA phosphodiesterase 1 (Homo sapiens), Q9NUW8. recombinant TDP1, AlphaScreen DNA substrate cleavage. Potency, µM (series often up to 130 µM), actives largely listed as inhibitors. 350,000 compounds, 0.28% hits; further: nearly all actives have a fitted effect of over 40% in size
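Compounds were preincubated with Tdp1 (1 nM final) for 15 min at room temperature before substrate (15 nM final) started a 5 min reaction; beads (10 ug/ml final) were then added for 10 min before AlphaScreen detection.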
PLK1 PBD block: qHTS for Inhibitors of PLK1-PDB (polo-like kinase 1 - polo-box domain): Primary Screen | Plk1 PBD binding of FITC phosphopeptide, fluorescence polarization | Serine/threonine-protein kinase PLK1 (Homo sapiens), P53350 | Potency, µM, most hits filed as inhibitors | 360,000 compounds, 2.8% hits | AID 720504, 2013; further: series mostly up to about 57 µM; nearly all actives have a fitted effect of over 65% in size
Target sequence (P53350 whole entry, looked up, the tested form may be a part): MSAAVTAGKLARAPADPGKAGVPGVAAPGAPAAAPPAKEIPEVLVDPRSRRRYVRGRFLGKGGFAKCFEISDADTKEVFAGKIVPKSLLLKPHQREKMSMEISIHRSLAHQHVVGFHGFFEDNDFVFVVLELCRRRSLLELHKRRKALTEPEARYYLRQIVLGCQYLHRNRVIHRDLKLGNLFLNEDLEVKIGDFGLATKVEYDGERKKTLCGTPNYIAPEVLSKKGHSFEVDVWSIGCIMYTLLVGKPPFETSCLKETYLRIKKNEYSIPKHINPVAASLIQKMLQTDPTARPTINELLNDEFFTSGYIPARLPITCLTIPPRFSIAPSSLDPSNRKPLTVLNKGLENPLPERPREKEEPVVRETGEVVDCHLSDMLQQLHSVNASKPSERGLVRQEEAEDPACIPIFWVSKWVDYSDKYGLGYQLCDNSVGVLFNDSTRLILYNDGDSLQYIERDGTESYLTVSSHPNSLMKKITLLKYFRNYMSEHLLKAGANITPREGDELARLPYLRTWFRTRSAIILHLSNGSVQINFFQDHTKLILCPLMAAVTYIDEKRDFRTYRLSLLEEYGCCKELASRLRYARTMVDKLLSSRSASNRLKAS
TDP1 cell noCPT: qHTS for Inhibitors of human tyrosyl-DNA phosphodiesterase 1 (TDP1): qHTS in cells in absence of CPT; DT40 Tdp1-/- hTDP1 cells, no CPT, ATP luminescence, 48 h; Potency, µM (top dose mostly 46.2 µM), hits mostly inhibitors; 420,000 compounds, 15% hits; AID 686978, 2013; further: nearly all actives have a fitted effect of over 55% in size
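Cells were dispensed at 400 per well, compounds added by pin tool, plates incubated ≥48 hr at 37 °C, then CellTiter-Glo added for 30 min at room temperature before luminescence reading. Line: DT40 Tdp1-/- complemented with hTDP1; camptothecin omitted.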
VDR inh: Inhibitors of the vitamin D receptor (VDR): qHTS. Vitamin D3 receptor (Homo sapiens), P11473. VDR-SRC2-3 peptide fluorescence polarization, 2 h. Potency, µM, actives largely listed as inhibitors. 400,000 compounds, 0.93% hits
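After 23 nl compound addition and a short centrifugation, plates sat for 2 hours at ambient temperature; polarization of fluorescence then indicated loss of VDR binding to peptide SRC2-3.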
DT40 TDP1 CPT: qHTS for Inhibitors of human tyrosyl-DNA phosphodiesterase 1 (TDP1): qHTS in cells in presence of CPT | Potency, µM (top dose mostly 46.2 µM), hits mostly inhibitors | chicken DT40 Tdp1-/-;hTDP1 cells + 20 nM CPT, ATP luminescence, 48 h | 420,000 compounds, 12% hits; further: nearly all actives have a fitted effect of over 55% in size
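Chicken DT40 Tdp1-/- cells stably complemented with human TDP1 were seeded at 400 cells/well in medium containing 20 nM camptothecin, exposed to pin-transferred compounds, and grown at 37 °C for at least 48 hr. Viability was read as ATP luminescence.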
A number is an active result; – = inactive; ? = inconclusive; · = no result given. A selection: hits, their analogues and other compounds. The true share with any hit is near 18%. The call rests on the fitted dose curve; in most records, active means well fitted curve in the direction sought with a large enough effect; inconclusive means small, poorly fitted or top-dose-only effect, or another doubt; inactive means no such curve, though single readings can be large; an effect the other way counts as inactive or inconclusive.

SMILES | KAT2A inh | TDP1 inh | PLK1 PBD block | TDP1 cell noCPT | VDR inh | DT40 TDP1 CPT
C#CCOCCOCCOCCNc1nc(N2CCN(C(=O)Cn3cc(CCCN=C(N)N)nn3)CC2)nc(N2CCN(C(=O)[C@H]([C@@H](C)CC)n3cc(CCCN=C(N)N)nn3)CC2)n1 | – | – | · | · | · | ·
COc1ccc(-c2nc3ccccc3[nH]2)cc1 | – | – | – | 13µM | – | 10µM
COc1ccc(S(=O)(=O)N(CC(=O)N2CCc3ccccc3C2)c2ccc(C)cc2)cc1 | – | · | · | ? | – | ?
Cc1ccccc1-n1nc(C(=O)c2cccs2)cc(-c2nc3ccccc3[nH]2)c1=N | – | – | – | 7.31µM | – | 11.6µM
O=C(NN=C1CCCC1)c1cccc(Br)c1 | – | – | – | – | – | –
CCC(C(=O)NC1CCCC1)N(Cc1cccs1)C(=O)Cn1nnc(-c2ccc(OC)c(OC)c2)n1 (stereo not given) | – | – | – | ? | – | –
O=C(NNC1=C(C(=O)C(F)(F)F)CCC1)c1cccc(O)c1 | – | – | – | ? | – | ?
CCN1CCN(CCc2nc3cc(NC(=O)COc4ccc(Cl)cc4)ccc3n2C)CC1 | – | – | – | ? | – | ?
Cc1ccc(S(=O)(=O)N(CC(=O)NC2CCCCCC2)c2ccccc2F)cc1 | – | – | – | – | – | –
CSc1ccc(CN(C)CC(=O)Nc2cccc(Br)c2)cc1 | – | – | – | ? | – | ?
COc1ccccc1CNC(=O)c1ccc(N2Cc3cccc(OC)c3Oc3ncccc32)s1 | – | – | · | 12µM | – | 15µM
CCOC(=O)c1c(S(=O)(=O)NCC(=O)N2CCN(c3ccc(F)cc3)CC2)c(C)n(C)c1C | – | – | – | – | – | –
C[C@H](NC(=O)C1CCN(C(=O)[C@H](Cc2ccccc2)NC(=O)OC(C)(C)C)CC1)C(=O)O | – | · | – | – | – | –
O=C(c1ccco1)N1N=C(c2ccc(Br)cc2)CC1c1ccco1 (stereo not given) | – | – | – | 5.2µM | – | 8.2µM
CCC1(C)Cc2ccccc2-c2nc(NCCCO)n(-c3ccccc3)c(=O)c21 (stereo not given) | – | – | – | 4.11µM | – | 2.06µM
COc1ccc(F)cc1COc1nc(C)nc2ccccc12 | – | – | – | 18.4µM | – | ?
CCCCCCOC(=O)C1(O)CC2OC1(C)n1c3ccccc3c3c4c(c5c6ccccc6n2c5c31)C(=O)NC4 (stereo not given) | – | – | · | ? | – | ?
CCCNCC1COc2ccccc2O1 (stereo not given) | – | – | – | – | – | –
COc1ccc(C2=NN(CN3C(=O)C(=O)c4ccccc43)C(c3ccc(C)cc3)C2)cc1 (stereo not given) | – | – | – | ? | – | 18.4µM
O=C(Nc1cc(C(F)(F)F)ccc1-n1cncn1)c1ccc([N+](=O)[O-])o1 | – | · | – | 21µM | – | 10µM
CN1\C(=C/C=C/C=C/C=[N+](C)C)C(C)(C)c2ccccc21 | – | – | – | 2.3µM | ? | 2.6µM
O=C(c1ccnc(-n2cnnn2)c1)N1CCOc2ccc(C(O)CCc3ccccc3)cc2C1 (stereo not given) | · | · | · | – | · | –
O=C(NC1CC1)c1cccc2c1C(=O)c1ccc(N3CCC(Cc4ccccc4)CC3)cc1S2(=O)=O | – | – | ? | 13µM | – | 23µM
Cc1nc2ccccn2c1C(=O)CSc1ccccc1Cl | – | – | – | 16µM | – | 16µM
CCOC(=O)c1[nH]c2ccc(OC)cc2c1NC(=S)N1CCN(C(=O)OCC)CC1 | – | – | – | – | – | –
Cc1ccc(-c2nc3ccccc3[nH]2)s1 | – | – | – | 16µM | – | 9.2µM
CCOc1ccc(N(CC)S(=O)(=O)N2CCCC(C(=O)Nc3ccc(NC(C)=O)cc3)C2)cc1 (stereo not given) | – | – | · | ? | – | ?
COc1ccc(C2=C(C)C(N3CCC(C(=O)NCc4ccco4)CC3)=NS2(=O)=O)cc1 | – | – | · | ? | – | –
N#Cc1ccc(/C=N/NC(=O)c2ccccc2F)cc1 | – | – | – | – | – | –
